Assay outcomes as filed in PubChem.
MCF10A rerep – A quantitative high throughput screen for small molecules that induce DNA re-replication in MCF 10a normal breast cells. MCF 10A DNA re-replication, Hoechst nuclear intensity, 48 h. Potency, µM (top dose mostly 46.1 µM), hits mostly activators. actives 2.9% (n = 350,000). AID 624296, 2012; further: nearly all actives have a fitted effect of over 50% in size
KB-3-1 tox – qHTS assay for MDR1-selective chemotherapeutics: Primary screen using the parental adenocarcinoma cell KB-3-1. KB-3-1 viability, CellTiter-Glo ATP luminescence, 72 h. actives 1.4% (n = 400,000). Potency, µM (top dose mostly 46.1 µM), actives largely listed as cytotoxic; further: nearly all actives have a fitted effect of over 60% in size
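Using CellTiter-Glo luminescence, growth of non-resistant KB-3-1 adenocarcinoma cells is assessed 72 h after pin-tool compound addition at 37 °C. Normalized responses across the concentration series yield fitted curves.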
SW480 rereplic – A quantitative high throughput screen for small molecules that induce DNA re-replication in SW480 colon adenocarcinoma cells; SW480 DNA re-replication, Hoechst DNA content imaging, 48 h; Potency, µM (doses to about 46.1 µM), actives largely listed as activators; actives 1.8% (n = 340,000); AID 624297, 2012; further: nearly all actives have a fitted effect of over 55% in size
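Image-based read-out: total Hoechst fluorescence of nuclei (405 nm excitation, 500-530 nm emission), with hits raising the fraction of high-intensity nuclei. SW480 colon cells incubated 48 hr with compounds at 37 C.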
KB-V1 cytotox – qHTS assay for MDR1-selective chemotherapeutics: Primary screen using the drug-selected MDR subline cells KB-V1. KB-V1 MDR cells viability, CellTiter-Glo, 72 h. Potency, µM (titrated, usually from 46.1 µM), usual class: cytotoxic. actives 3.4% (n = 400,000); further: nearly all actives have a fitted effect of over 60% in size
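Cytotoxicity toward P-gp-expressing KB-V1 cells was determined as loss of CellTiter-Glo luminescence after 72 h at 37 degrees C. Compounds were tested in quantitative HTS format across a concentration range, with curves fitted to normalized data.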
IL1B secr inh – qHTS for Inhibitors of Inflammasome Signaling: IL-1-beta AlphaLISA Primary Screen; AID 743279, 2014; activity change, % at 57.5 µM; actives 4.7% (n = 360,000); THP-1 LPS/ATP IL-1B secretion, AlphaLISA, 16 h; hits give low values; in the data active means activity change below about -50%; inconclusive means mostly about -30% to -49%
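THP-1 cells pretreated 1 hr with compounds (up to 57.5 uM final), then stimulated with LPS (250 ng/mL final) plus ATP (1.25 mM final); secreted IL-1B measured by AlphaLISA after 16 hr, decreased signal indicating inhibition.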
Each line names hits and unclear results; the compound was inactive in the other large screens. A selection: hits, their analogues and other compounds. The true share with any hit is near 9.9%. Unless noted, the call rests on the fitted dose curve; in most records, active means well fitted curve in the direction sought with a large enough effect; inconclusive means small, poorly fitted or top-dose-only effect, or another doubt; inactive means no such curve, though single readings can be large; an effect the other way counts as inactive or inconclusive.

COc1cccc(CNc2nc(NC(C)C)nc3ccsc23)c1OC	IL1B secr inh -80.8 (no result: MCF10A rerep, SW480 rereplic)
O=C(c1ccccc1)N1CCN(C(=O)N2CCOCC2)CC1	none
CCCN(CCC)C(=O)Nc1cc(Cl)ccc1OC	none
CCN(C(=O)COC(=O)CNC(=O)c1ccc(C)cc1)c1c(N)n(Cc2ccccc2)c(=O)[nH]c1=O	none
Cc1ccnc(Nc2nc(-c3c(C)nc4sccn34)cs2)c1	MCF10A rerep inconclusive, KB-3-1 tox inconclusive, KB-V1 cytotox inconclusive, IL1B secr inh -60.7
COc1ccc(NC(=O)Nc2nnc(N(C)C3CCCCC3)s2)c(OC)c1	none (no result: MCF10A rerep, SW480 rereplic, IL1B secr inh)
O=C(Nc1cccnc1)c1ccc(COc2ccccc2Br)cc1	KB-3-1 tox inconclusive, SW480 rereplic inconclusive, KB-V1 cytotox inconclusive, IL1B secr inh -67
CCc1ccc(C(=O)N/N=C/c2cccc3ccccc23)nc1	none
NC(=S)N/N=C/c1ccc(C(F)(F)F)cc1	MCF10A rerep inconclusive, KB-3-1 tox 23µM, KB-V1 cytotox 5.8µM (no result: SW480 rereplic)
Cc1cccc(C(=O)Nc2cccc(OCc3cc(=O)n4c(C)csc4n3)c2)c1	none (no result: MCF10A rerep, SW480 rereplic, IL1B secr inh)
C=CCC[C@H](Cc1ccc(F)cc1)C(=O)OC[C@H](Cc1c[nH]c2ccccc12)NC(=O)[C@@H](CC=C)CC(=O)N(CCO)Cc1ccccc1	MCF10A rerep inconclusive, SW480 rereplic inconclusive, KB-V1 cytotox 21µM, IL1B secr inh inconclusive
Cc1cc(C)c(C(=O)Nc2ccc(Br)c(C(F)(F)F)c2)c(C)c1	MCF10A rerep 23.1µM, KB-3-1 tox inconclusive, SW480 rereplic inconclusive
CCOC(=O)N1CCN(C(=O)C[C@@H]2C[C@@]3(C(=O)OC)CC(C)(C)CC=C3N(Cc3cccc4ccccc34)C2=O)CC1	KB-V1 cytotox 18µM (no result: MCF10A rerep, SW480 rereplic)
Cc1ccc2nc(N3C(=O)C(O)=C(C(=O)c4ccc(C)o4)C3c3cccc(O)c3)sc2c1 (stereo unspecified)	MCF10A rerep 23.1µM
COc1cccc(CC(NC(C)=O)C(=O)NC2CCN(C(=O)c3ccc(Cl)cc3)CC2)c1OC (stereo unspecified)	none
Nc1ccc(-c2nc3ccc([N+](=O)[O-])cc3[nH]2)cc1	IL1B secr inh -80.0
COc1cc2c(c(Br)c1N)-c1cc(Br)c(N)cc1C2=O	none (no result: MCF10A rerep, SW480 rereplic)
O=C(COC(=O)c1ccc(O)cc1)Nc1ccccc1[N+](=O)[O-]	none
Cc1ccc2nc(-c3cccs3)c(Nc3ccc4c(c3)OCCO4)n2c1	none (no result: MCF10A rerep, SW480 rereplic, IL1B secr inh)
Cc1ccc(C(C)C)cc1NC(=O)Nc1ccc([N+](=O)[O-])cc1	MCF10A rerep inconclusive, KB-3-1 tox inconclusive, IL1B secr inh -52
CCOC(=O)c1sc(NC(=O)c2cccnc2)c(C#N)c1C	none
COc1ccc(Cc2nnc(SCC(=O)c3ccc4c(c3)NC(=O)CO4)o2)cc1	none
Cc1cc(Cl)ccc1NS(=O)(=O)c1ccc2c(c1)CC(C)N2C(=O)C1CCC1 (stereo unspecified)	KB-3-1 tox inconclusive (no result: MCF10A rerep, SW480 rereplic, IL1B secr inh)
CC(C)(C)c1ccc(S(=O)(=O)N2CCC(CO)(CC3CCCCO3)CC2)cc1 (stereo unspecified)	KB-V1 cytotox inconclusive, IL1B secr inh -72
N#C/C(=C\c1ccc(-c2ccc(Br)cc2)o1)C(=O)NCCc1c[nH]c2ccccc12	MCF10A rerep inconclusive, SW480 rereplic inconclusive, IL1B secr inh -61
C=CCOCC(O)Cn1c(N2CCCC2)nc2c1c(=O)n(C)c(=O)n2C (stereo unspecified)	MCF10A rerep 1.3µM
O=C(CCCOc1ccccc1)Nc1nc2ccccc2[nH]1	none
CCn1cc(S(=O)(=O)c2ccc(C)cc2C)c(=O)c2cc(F)c(N3CCCCC3)cc21	none (no result: MCF10A rerep, SW480 rereplic, IL1B secr inh)
CCCCN1CCN=C1N(C)C	SW480 rereplic inconclusive
CCC(=O)Nc1ccc(-c2ccc(NC(=O)CC)c(OC)c2)cc1OC	SW480 rereplic inconclusive
